SRC1 TRFRET art: TR-FRET detection interference compounds, primary screen, artefact control for PPARgamma SRC-1 recruitment agonists, biochemical, TR-FRET emission ratio; TR-FRET detection artefact counter-screen; hits give high values; TR-FRET ratio at 8 µM; 0.34% of 99,000 active; AID 1051, 2008; in the data active means TR-FRET ratio above about 2300
PPARg SRC3 recr: PPARgamma agonists recruiting SRC-3 coactivator, primary screen, biochemical | biochemical PPARgamma/SRC-3 coactivator recruitment assay | activation, % at 8 µM | 0.26% of 200,000 active | AID 731, 2007; in the data active means activation above about 23%;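 further: 0% = DMSO and 100% = reference agonist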
Target sequence (P37231 whole entry, looked up): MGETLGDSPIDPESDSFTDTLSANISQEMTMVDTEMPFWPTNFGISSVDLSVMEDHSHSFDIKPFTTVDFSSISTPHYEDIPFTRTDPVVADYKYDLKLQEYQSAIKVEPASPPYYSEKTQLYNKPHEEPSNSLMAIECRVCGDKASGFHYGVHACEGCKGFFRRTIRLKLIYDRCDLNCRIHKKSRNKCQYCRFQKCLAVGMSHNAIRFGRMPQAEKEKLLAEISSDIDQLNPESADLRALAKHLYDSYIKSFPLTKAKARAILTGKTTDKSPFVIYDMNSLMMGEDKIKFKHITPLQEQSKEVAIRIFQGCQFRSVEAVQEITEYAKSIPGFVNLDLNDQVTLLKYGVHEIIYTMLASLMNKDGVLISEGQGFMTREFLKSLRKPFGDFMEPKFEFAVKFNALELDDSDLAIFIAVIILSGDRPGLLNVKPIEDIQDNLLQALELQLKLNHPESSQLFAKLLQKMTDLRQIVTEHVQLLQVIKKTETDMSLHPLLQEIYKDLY
PPARg SRC1 recr: PPARgamma agonists recruiting SRC-1 coactivator, primary screen, biochemical; Peroxisome proliferator-activated receptor gamma (Homo sapiens), P37231; PPARgamma-SRC-1 coactivator recruitment biochemical assay; activation, % at 8 µM; 0.41% of 200,000 active; AID 631, 2007; in the data active means activation above about 19%;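 further: 0% = DMSO and 100% = reference agonist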
PPARg SRC2 recr: agonists of PPARg-SRC-2 recruitment, primary screen, biochemical, HTS. Peroxisome proliferator-activated receptor gamma (Homo sapiens), P37231. AID 1032, 2008. PPARgamma LBD-SRC-2 recruitment. activation, % at 8 µM. 0.34% of 200,000 active; in the data active means activation above about 22%;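 further: 0% = vehicle and 100% = reference agonist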
SRC3 TRFRET art: TR-FRET detection interference compounds, artefact control for PPARgamma SRC-3 recruitment agonists, biochemical, TR-FRET ratio. TR-FRET artefact counter-screen, PPARgamma/SRC-3 format; hits give high values. 0.39% of 99,000 active. TR-FRET ratio at 8 µM
SRC2 TRFRET art: TR-FRET signal artefacts, primary screen, artefact control for PPARgamma SRC-2 agonist project, biochemical; TR-FRET artefact counter-screen; hits give high values; TR-FRET ratio at 8 µM; 0.4% of 200,000 active
* hit, by the source's call; x = not tested or not shown. This is a sample that favours compounds with a hit; in the whole collection about 0.9% have one here. Unless noted, no stated cut-off is given here; in the data, active means TR-FRET ratio above about 2000; inactive means the rest.

SMILES	SRC1 TRFRET art	PPARg SRC3 recr	PPARg SRC1 recr	PPARg SRC2 recr	SRC3 TRFRET art	SRC2 TRFRET art
Cc1cc(=O)oc2c(C(=O)/C=C\c3cccs3)c(O)ccc12	1766	-3	2	-1	1335	1427
O=C(NCCc1nnc2ccc(NCc3cccnc3)nn12)c1ccccc1F	1740	0	-4	-9	1681	1645
COc1nc2ccccc2nc1CCC(=O)O	1852	3	-1	4	1773	1675
CCOC(=O)C1CCN(C(=O)CSc2ccccc2Cl)CC1	1902	3	21*	3	1667	1445
Cc1cc(C(=O)N/N=C/c2cn[nH]c2-c2ccccc2)cs1	1622	7	6	25*	1708	1759
CSc1ccccc1NC(=O)c1cc2ncc(Br)cn2n1	2400*	3	19	6	2070*	1853
CN(CP(=O)(O)CN(C)S(C)(=O)=O)S(C)(=O)=O	x	4	21*	1	x	1670
COc1ccc2sc3ccccc3c(=O)c2c1	x	3	3	6	x	2220*
CCc1ccc(C(=O)COC(=O)[C@@H](NC(N)=O)[C@@H](C)CC)cc1	1862	2	4	3	1656	1700
O=C(COC(=O)c1ccc(S(=O)(=O)N2CCOCC2)cc1)Nc1nc(-c2ccccc2)cs1	x	-2	0	5	x	1618
COC(=O)c1ccc(OC(=O)CCN2c3ccccc3Sc3ccccc32)cc1	1971	6	11	16	2754*	2002*
COc1ccc(CSc2nnc(Cc3sc(-c4ccccc4)nc3-c3ccccc3)o2)cc1	x	17	8	10	x	3227*
CCOc1ccccc1NC(=O)NC(C)c1ccncc1 (configuration not stated)	1653	1	4	-2	1544	1364
CCC(C)NS(=O)(=O)c1ccc(OCC(=O)NCc2cccnc2)cc1 (configuration not stated)	x	2	6	8	x	1304
Cc1ccc(NS(=O)(=O)c2ccc(OCC(=O)NCc3cccnc3)cc2)cc1	1921	4	2	27*	1701	1614
CCOc1cccc(C(=O)Nc2nc(-c3ccc(S(=O)(=O)N4CCOCC4)cc3)cs2)c1	x	19	14	18	x	2173*
COc1ccc(C2CC(c3ccccc3)=NN2C(=O)COC(=O)c2cnc(Cl)c(Cl)c2)cc1 (configuration not stated)	1574	-7	-3	-15	1351	1668
Fc1cccc(F)c1-n1c(CN2CCCC2)csc1=S	1556	0	-4	0	1494	1445
CC(C)CC(NC(=O)C(COCc1ccccc1)NC(=O)OC(C)(C)C)C(=O)NN (configuration not stated)	1864	2	-2	-5	1658	1643
COc1cc(NC(=O)c2ccc(Cl)cc2Cl)ccc1-c1cc2ccccc2oc1=O	x	18	13	17	x	2335*
CCOC(=O)c1sc(NC(=O)CSc2nnnn2-c2ccc(C)c(C)c2)nc1C	x	-6	-2	156*	x	4861*
COc1ccc(NS(=O)(=O)c2ccc(N3CCCC3)c(NC(=S)Nc3cccc(S(=O)(=O)N(C)C)c3)c2)cc1	2504*	-3	4	-8	2049	1957
COc1cc2oc(=O)cc(C)c2c(OC)c1OC	1724	2	6	3	1792	1448
COc1ccc(NC(=O)Cn2cnc3sc(C)c(S(=O)(=O)N4CCOCC4)c3c2=O)c(OC)c1	1636	1	-2	-5	1435	1601
CCOC(=O)c1sc(=NC(=O)c2cc(OC)c(OC)c(OC)c2)n(C)c1C	x	338*	-1	-3	x	1659
SMILES	SRC1 TRFRET art	PPARg SRC3 recr	PPARg SRC1 recr	PPARg SRC2 recr	SRC3 TRFRET art	SRC2 TRFRET art
C=CCn1c(SCc2ccc(C(=O)OC)cc2)nnc1-c1sc(N)nc1C	1914	5	12	2	1516	1972*
CC(=O)Nc1ccc(/C=C/c2ccc3c([N+](=O)[O-])cccc3n2)cc1	1793	3	9	7	1711	1808
CC(NC(=S)NCCCN1CCOCC1)C12CC3CC(CC(C3)C1)C2 (configuration not stated)	1909	4	6	4	1623	1644
COc1ccc(N2CSC3=C(C#N)C(c4cccs4)CC(=O)N3C2)cc1 (configuration not stated)	x	39*	30*	29*	x	2277*
Cc1ccc(OCCn2cc(C(=S)N3CCCC3)c3ccccc32)cc1C	x	9	16	2	x	2180*
CCOc1ccc(CNC2CCCc3ccccc32)cc1 (configuration not stated)	1631	-6	4	-6	1381	1548
CC(C)N1CCN(Cc2ccc(Oc3ncccn3)cc2)CC1CCO (configuration not stated)	2154	2	21*	-4	1564	1545
Cn1c(SCC(=O)N2c3ccccc3CCc3ccccc32)nnc1-c1ccc(O)cc1	1661	-5	1	-4	1669	1514
CCOC(=O)/C(C#N)=C/c1cc2ccccc2nc1N1CCCCC1	2172	16	17	12	2129*	2031*
Cc1cc(=O)[nH]c2c1c(C)nn2C1CCCCC1	x	9	1	6	x	1495
CCOCc1nnc(NC(=O)c2cc(OC)c(OC)c(OC)c2)s1	1597	1	-5	0	1632	1397
Cn1c(N)c(C(=O)COC(=O)c2ncc(Cl)c(Cl)c2Cl)c(=O)n(C)c1=O	1593	1	5	-3	1354	1422
O=C(c1ccc(Br)cc1)c1sc(N2CCOCC2)nc1-c1ccccc1	2046	10	15	15	2783*	1756
Cc1nc(N2CCCCC2)c2c(-c3cccs3)csc2n1	2176	10	11	4	1885	1665
COc1cccc(-c2csc(N3CCN(C(=S)Nc4ccc(Cl)cc4)CC3)n2)c1	x	13	10	12	x	3147*
CCCOc1cc(N(CC)CC)ccc1/C=C(/C#N)c1nc2ccc(C)cc2[nH]1	x	5	2	37*	x	2008*
CC1CCCN(C(=O)c2ccc3c(c2NCCO)C(=O)c2ccccc2C3=O)C1 (configuration not stated)	x	17	8	15	x	1480
O=C(CSCC(=O)N1CCCCC1)Nc1nc(-c2ccccc2)c(-c2ccccc2)s1	2010	8	4	8	2244*	1498
CCOC(=O)c1sc(=NC(=O)c2cccc(OC)c2)n(C)c1C	x	-5	80*	-1	x	1534
O=C(COC(=O)CNS(=O)(=O)/C=C/c1ccccc1)Nc1cc(S(=O)(=O)N2CCCCC2)ccc1Cl	1487	8	8	3	1689	1496
O=C(CCc1nc2ccccc2[nH]c1=O)N/N=C/c1ccccc1	1983	5	5	14	1439	1673
COC(=O)c1cn(NC(=O)Cc2ccccc2Br)c(=O)c2ccccc12	1718	-5	-9	-9	1340	1376
CCOc1cccc2cc(C(=O)Nc3ccccc3-c3ccccc3)c(=O)oc12	1745	1	-4	-9	1345	1460
CCN(CC)C(=O)Cn1c(=O)n(-c2ccccc2)c(=O)c2c3c(sc21)CCC3	x	5	-2	22*	x	2144*

Assay outcomes from PubChem.
